In the library only some 2.8% were active in any assay of this set; here they are far more common.
Peg3 prom inh: Peg3 promoter activity inhibition. HeLa PEG-Prom luciferase reporter, luminescence, overnight. inhibition, % at 20 µM. actives 1.7% (n = 360,000). AID 588405;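 active = inhibition of at least 50% at 20 µM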
HIF-2a block: inhibitors of HIF-2a; 786-0 RCC cells HIF-2a reporter, luciferase luminescence, overnight; inhibition, % at 18.8 µM; actives 0.72% (n = 360,000);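 active = inhibition of the luminescence signal of 40% or more relative to plate controls, in a single-dose primary screen at 18.75 µM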
MITF TRPM1 inh: reduces MITF-dependent TRPM1 promoter luciferase signal; actives 0.83% (n = 330,000); SK-MEL-5 TRPM1 promoter luciferase, 24 h; inhibition, % at 12.5 µM;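 active = mean inhibition across replicates of 60% or more, whatever share of single replicates reaches that level; inconclusive = some that reach 60%, reason not given; inactive = mean inhibition across replicates below 60%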
Shn3 inh set2: reduces Shn3 3'UTR luciferase signal in osteoblasts; inhibition, % at 12.5 µM; AID 588674; actives 0.52% (n = 360,000); Clone20 osteoblast Shn3 3'UTR firefly luciferase, 24 h;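 active = mean inhibition of at least 75% with every replicate also reaching 75%; inconclusive = mean inhibition at least 75% but some replicate below; inactive = mean inhibition below 75%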;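 also: 0% = median of neutral control wells and 100% = pilot-screen positive control compound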
KKLEB cytotox: reduces viability of KKLEB cystic fibrosis airway cells. KKLEB CF airway cells viability, ATPlite luminescence, overnight; hits give low values; cells stimulated with P. aeruginosa culture filtrate. activity change (cytotoxicity), % at 5 µM. actives 0.36% (n = 360,000);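 active = corrected activity change at or below -50% at 5 µM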
CF NFkB inh: cystic fibrosis NF-kB activation inhibition; KKLEB NF-kB-GFP reporter, PAF-induced, GFP fluorescence overnight; inhibition, % at 5 µM; actives 0.86% (n = 360,000); AID 588850;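 active = at least 50% inhibition at 5 µM, scaled per plate between neutral and stimulator controls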;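 also: PAF is a Pseudomonas aeruginosa culture filtrate used as stimulus; plate controls were PAF-stimulated DMSO wells for no effect and unstimulated DMSO wells for full effect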
Mdm2 MdmX conf: confirmation of inhibitors of human Mdm2/MdmX interaction, set 2; SaOS-2 split-luciferase Mdm2/MdmX complementation, luminescence; inhibition, % at 8 µM; shares compounds with HIF-2a block; actives 99% (n = 740);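 active = mean inhibition of the luminescence signal across two replicates at or above 26 percent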
Target sequence (O15151 whole entry, looked up): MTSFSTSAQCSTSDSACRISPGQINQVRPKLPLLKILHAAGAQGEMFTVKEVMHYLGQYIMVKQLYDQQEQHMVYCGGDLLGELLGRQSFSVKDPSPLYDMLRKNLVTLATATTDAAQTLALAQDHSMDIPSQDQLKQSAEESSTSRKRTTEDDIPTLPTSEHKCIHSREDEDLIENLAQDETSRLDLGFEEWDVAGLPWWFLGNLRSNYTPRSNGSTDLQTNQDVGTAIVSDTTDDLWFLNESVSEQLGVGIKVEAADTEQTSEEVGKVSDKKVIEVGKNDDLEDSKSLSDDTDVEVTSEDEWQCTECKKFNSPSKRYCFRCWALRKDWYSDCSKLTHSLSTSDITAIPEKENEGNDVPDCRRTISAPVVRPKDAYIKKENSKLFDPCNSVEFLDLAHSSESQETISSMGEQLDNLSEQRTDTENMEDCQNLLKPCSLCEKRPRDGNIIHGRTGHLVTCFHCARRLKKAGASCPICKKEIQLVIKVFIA
Target sequence (Q00987 whole entry, looked up): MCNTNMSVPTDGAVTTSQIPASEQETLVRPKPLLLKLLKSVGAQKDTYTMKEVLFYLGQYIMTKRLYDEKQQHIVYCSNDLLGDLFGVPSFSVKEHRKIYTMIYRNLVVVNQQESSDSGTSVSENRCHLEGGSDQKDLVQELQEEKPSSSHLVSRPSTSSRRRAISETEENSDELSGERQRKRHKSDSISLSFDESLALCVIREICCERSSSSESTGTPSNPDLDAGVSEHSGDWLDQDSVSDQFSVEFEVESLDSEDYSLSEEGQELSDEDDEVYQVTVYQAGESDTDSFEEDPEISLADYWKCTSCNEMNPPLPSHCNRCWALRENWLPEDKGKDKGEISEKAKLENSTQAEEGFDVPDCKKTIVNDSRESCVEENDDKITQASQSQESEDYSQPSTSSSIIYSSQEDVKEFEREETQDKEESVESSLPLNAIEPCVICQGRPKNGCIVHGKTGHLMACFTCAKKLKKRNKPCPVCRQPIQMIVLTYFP
HIF-2a conf: confirmation of HIF-2a inhibitors; 786-0 RCC cells, HIF-2a luciferase reporter luminescence, overnight; actives 56% (n = 1,800); shares compounds with HIF-2a block; AID 651580; inhibition, % at 18.8 µM;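 active = mean inhibition across four replicates of at least 40 percent at the single tested concentration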
HIF-1a cs: HIF-1a inhibition counter-screen for HIF-2a hits | shares compounds with HIF-2a block | MiaPaCa-2 HIF-1a luciferase reporter, desferoxamine, overnight | inhibition, % at 18.8 µM | actives 72% (n = 1,800);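 active = mean inhibition of the reporter signal across four replicates at the single tested dose of 50% or more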
* = called active by the depositor; u = inconclusive; x = not tested or not shown.

SMILES	Peg3 prom inh	HIF-2a block	MITF TRPM1 inh	Shn3 inh set2	KKLEB cytotox	CF NFkB inh	HIF-2a conf	HIF-1a cs	others
Cc1csc(NC(=O)CN2C(=O)COc3ccc(Cl)cc32)n1	18	5	-5	8	-14	-18	x	x
CCN(CC)CCNC(=O)C12CC3CC(CC(C3)C1)C2	6	11	-7	-5	-11	7	x	x
Cc1nn(-c2ccc(F)cc2)c2nc(N)c(C#N)c(-c3ccc(O)c(O)c3)c12	41	24	21	16	-1	10	x	x
CCOc1ccc(C(O)(CCC(C)C)C(CN2CCOCC2)c2ccccc2)cc1 (stereo not given)	18	18	-5	20	-8	7	x	x
C=C1[C@@H](O)[C@H](CC(C)C)N(Cc2ccccc2Br)S1(=O)=O	97*	72*	12	18	-96*	89*	42*	101*
COCCNC(=O)CSc1n[nH]c(=O)n1CCc1ccccc1	5	13	-2	-11	1	-10	x	x
COc1ccccc1CNc1nc(NCc2ccc(NC(C)=O)cc2)c2sccc2n1	72*	57*	x	-3	-20	-27	14	70*
COc1ccc(Cl)cc1Nc1cc(C)nc2ncnn12	6	10	x	-6	-2	-13	x	x
OC(COc1ccc(CNCCc2ccc(C(F)(F)F)cc2)cc1)CN1CCCCC1 (stereo not given)	104*	23	94*	34	-8	11	x	x	Mdm2 MdmX conf=104*
CCCNC(=O)c1nnsc1S(=O)(=O)c1ccc(Cl)cc1	101*	79*	86*	92*	-48	89*	69*	57*	Mdm2 MdmX conf=103*
CCOc1ccccc1NC(=O)N1CCC(C(=O)c2ccc(F)cc2)CC1	14	41*	-4	-16	0	-7	-6	24
Cc1cc(C)c(C)c(S(=O)(=O)ON2C(=O)c3ccccc3C2=O)c1C	89*	56*	32	65	-53*	69*	50*	8
C/C(CC(=O)Nc1c(C)cc(C)cc1C)=N\NC(=O)Cc1ccccc1	-2	6	4	-23	-2	-2	x	x
C1=CC2=NC34CCCCC3CC3=C(CCCC3)N4C2=CC1=NC1CCCCC1 (stereo not given)	22	17	14	-18	0	17	x	x	Mdm2 MdmX conf=52*
CCc1ccc(NC(=O)CC2C(=O)N(c3ccc(C)cc3)C(=O)N2C2CC2)cc1 (stereo not given)	16	14	-1	24	12	-7	x	x
CCOc1ccc(C(=O)/C=C/c2cc(OC)c(OC)c(OC)c2)cc1	62*	66*	6	-1	-25	5	53*	103*
CCCCN(C)C(=O)c1nc2ccccn2c1CN1CCSCC1	12	4	-2	x	-21	1	x	x
O=C1Nc2cc(C(=O)NCCCN3CCOCC3)ccc2S/C1=C/c1ccccc1F	16	-3	-1	-15	-8	12	x	x
CCOC(=O)C(C)(C)N(Cc1cccc(C)c1)S(=O)(=O)c1ccc(Cl)c([N+](=O)[O-])c1	88*	64*	25	11	6	-7	27	100*
CC(=O)N1N=C(c2ccco2)CC1c1ccc(Cl)o1 (stereo not given)	-1	7	4	2	7	-17	x	x
COc1cc(-c2cnc3c(NC=O)cc(-c4cccc(C(=O)NCCN(C)C)c4)cn23)cc(OC)c1OC	3	-6	x	-17	-12	-19	x	x
C#CC(=O)N(c1cccc(OC)c1)C(C(=O)NC1CCCC1)c1cccs1 (stereo not given)	106*	93*	107*	100*	-97*	94*	99*	104*	Mdm2 MdmX conf=103*
Cc1nn(Cc2ccc(Cl)cc2Cl)c(C)c1NC(=O)CCl	44	16	38	-36	-3	15	x	x	Mdm2 MdmX conf=103*
Clc1nc2c(-c3ccccc3)nnn2c2ccccc12	103*	-63	57	x	1	42	x	x	Mdm2 MdmX conf=103*
CCN(CC)c1ccc(NC(=O)CCCCC(=O)Nc2ccc(N(CC)CC)cc2)cc1	12	65*	29	23	-6	-4	66*	49
SMILES	Peg3 prom inh	HIF-2a block	MITF TRPM1 inh	Shn3 inh set2	KKLEB cytotox	CF NFkB inh	HIF-2a conf	HIF-1a cs	others
CCOC1=C2[C@@H](CN(S(=O)(=O)c3ccc(C)cc3)[C@H]2c2ccc(CC)cc2)[C@H]2C(=O)N(C)C(=O)[C@H]2C1	3	6	x	-17	-15	17	x	x
O=C(Nc1cccc(Cl)c1)Nc1nc(-c2ccc(Cl)cc2)cs1	-31	-77	16	37	-17	-9	x	x
O=C1C=CC(=C(c2ccc(O)cc2)c2ccc(O)cc2)C=C1	85*	85*	83*	-23	5	32	81*	107*
COc1ccc(C(=O)OCC(=O)Nc2c(C)cccc2C)c(OC)c1OC	8	12	3	2	-7	11	x	x
O=C(N=Nc1c(O)[nH]c2ccc([N+](=O)[O-])cc12)c1ccccc1Cl	-43	-82	-9	-27	-3	-38	x	x
CC(C)(C)c1ccc(-c2noc(CCC(N)=O)n2)cc1	49	87*	71*	17	-9	18	94*	-9
CCOc1ccccc1CNC(=O)C1CCN(c2nnc(C)c3c(C)n(-c4ccc(C)cc4)nc23)CC1	97*	71*	96*	41	-21	-48	51*	98*
CCc1nnc(N/N=C/c2cc(Br)c(O)cc2O)n1N	-4	6	11	-3	9	-2	x	x
Oc1ccc(NCc2cccs2)cc1	6	57*	-3	-10	2	14	26	78*
CC(C)C(=O)N1CCN(c2ccc(NC(=O)c3ccc4c(c3)OCCO4)cc2)CC1	-23	42*	11	19	-4	14	-2	-4
CCN1CSC(=S)N(Cc2ccc(OC)cc2)C1	16	67*	-8	-11	5	-8	-1	42
O=C(NCCS(=O)(=O)NCc1ccccc1)c1ccc2c(c1)OCO2	5	7	-7	-3	5	21	x	x

Bioassay records (PubChem)
